# Assay results from PubChem BioAssay (EPA / NIEHS).
# More than one record can exist for a structure, and the calls need not agree. Calls of active or inactive are those of the source. The calls were made as follows: active = hit-call score of the fitted dose curve at least 0.9, where 1 is the maximum; inactive = score below 0.9.
# Read-out: Tumor necrosis factor receptor 1 (TNFRSF1A), TNFRSF1A (gene 7132)
# Assay: LTEA_HepaRG_TNFRSF1A: Life Technologies and Expression Analysis (LTEA) Assay for Tumor necrosis factor receptor 1 (TNFRSF1A) using HepaRG (AID 2283535)
# Details: mRNA level, 48 h; actives raise or lower the signal
# Experimental: LTEA_HepaRG is a cell based, multiplexed-readout assay that uses HepaRG, a human liver cell line, with measurements taken at 48 hours after chemical dosing on a 96-well plate.LTEA_HepaRG_TNFRSF1A is one of 102 assay component(s) measured in the LTEA HepaRG cell culture assay. It is a marker of Cell proliferation, survival, death.Data from the assay component LTEA_HepaRG_TNFRSF1A was analyzed into 1 endpoint. This assay endpoint, LTEA_HepaRG_TNFRSF1A, was analyzed with bidirectional fitting relative to DMSO as the negative control and baseline of activity. Using a type of inducible reporter, measures of mRNA induction for gain or loss-of-signal activity can be used to understand regulation of transcription factor activity. To generalize the intended target to other relatable targets, this assay endpoint is annotated to the cytokine receptor intended target family, where the subfamily is TNF receptor.
# A total of 1060 chemcials from the ToxCast library were tested in eight-point concentration-response experiments. Cell culture and cytotoxicity assays were conducted at Thermo Fisher Scientific's Custom Services facility (Madison, WI). A single lot of human HepaRG cells (Thermo Fisher Scientific, Frederick, MD) was used for the cell culture experiments. 96-well format collagen type I coated plates of human HepaRG cells were prepared using established methods. Briefly, cryopreserved HepaRG cells were thawed, plated at a density of approximately 100,000 cells/well in HepaRG Thaw, Plate, and General Purpose media (HPRG770, Thermo Fisher Scientific), and incubated for 48 hours. 0.5% DMSO was selected as vehicle control to balance the requisite need of DMSO in HepaRG cultures to maintain differentiation (for example, baseline metabolism, proportions of hepatocytes vs. cholangiocytes), while enabling further hepatic receptor pathway activation (for example, PXR and CAR) in response to chemical exposure. 48 hours after plating, the culture medium was replaced with HepaRG Serum-Free Incudtion Media. Cells were exposed to each test chemical in duplicate and maintained in CO2 incubators for another 48 hours. Chemical plates were thawed to room temperature and 200x concentrations of treatment groups were prepared. 8-point conentration-reponse curves were made with the highest exposure at 100 uM, followed by half-log dilutions, all in 0.5% DMSO. Each test plate contained variouse controls, induction positive controls (1mM phenobarbital), cytotoxicity positive controls ([…] aflatoxin B1), vehicle controls (0.5% DMSO), and total lysis controls (0.5% DMSO). Cell morphology images were taken using an Essen IncuCyte FLR automated microscope, with six 96-well plates imaged in about 24 minutes. Images were captured and exported and JPEG files. Spent culture media was transfered to black-well plates for the LDH assay, and remaining media was sorted at -80 C for later use. Cells were treated with RLT buffer and frozen until shipped for gene expression analysis. Total RNA was isolated from the cell suspension in 75 uL of Buffer RLT (Qiagen, Germantown, MD 20874) by Quintiles/Expression Analysis (Durham, NC) using a custom isolation procedure. Total RNA from each plate well was transferred to a preamplification plate. Fluidigm's 96.96 Dynamic ArrayTM (Fluidigm, Amsterdam, the Netherlands) technology was used for gene expression analyses by quantitative reverse transcription polymerase chain reaction (qRT-PCR, performed by Quintiles/Expression Analysis, Durham, NC)89. Standard TaqManTM Assays (Applied Biosystems/ThermoFisher Scientific, Foster City, CA) were used to assess the expression of 93 genes selected based on their selectivity and sensitivity to important hepatic receptors known to be modulated by environmental chemicals; importance in human hepatocyte functionality; and hepatotoxicity. […]
SMILES,AC50,outcome
O=C(Nc1ccccc1)Nc1ccnc(Cl)c1,96.7 µM (active),
CCOP(=S)(OCC)SCn1c(=O)oc2cc(Cl)ccc21,,inactive
CCOC(=O)CC(SP(=S)(OC)OC)C(=O)OCC (stereo not given),,inactive
CCNc1nc(Cl)nc(NC(C)C)n1,,inactive
CCCC1COC(Cn2cncn2)(c2ccc(Cl)cc2Cl)O1 (stereo not given),,inactive
CNC(=O)ON=CC(C)(C)SC,,inactive
CC1COC(Cn2cncn2)(c2ccc(Oc3ccc(Cl)cc3)cc2Cl)O1 (stereo not given),72.2 µM (active),
CC(C)(C)c1ccc(CSc2cnn(C(C)(C)C)c(=O)c2Cl)cc1,,inactive
C=CCC1=C(C)C(OC(=O)C2C(C=C(C)C)C2(C)C)CC1=O (stereo not given),,inactive
CCNc1nc(Cl)nc(NCC)n1,,inactive
Fc1ccc(Oc2ccnc3cc(Cl)cc(Cl)c23)cc1,,inactive
CCCN(CCC)c1c([N+](=O)[O-])cc(S(N)(=O)=O)cc1[N+](=O)[O-],82.1 µM (active),inactive
OC(c1ccc(Cl)cc1)(c1cncnc1)c1ccccc1Cl (stereo not given),,inactive
CCc1nn(C)c(C(=O)NCc2ccc(C(C)(C)C)cc2)c1Cl,27.4 µM (active),
CON(C)C(=O)Nc1ccc(Cl)c(Cl)c1,,inactive
CCCCNC(=O)OCC#CI,,inactive
Cc1cc(Cl)ccc1OCC(=O)O,,inactive
COC(=O)c1ccccc1C(=O)OC,,inactive
CC1=C(C(=O)Nc2ccccc2)SCCO1,,inactive
CN(C)C(=S)SSC(=S)N(C)C,,inactive

SMILES,AC50,outcome
COP(N)(=O)SC (stereo not given),,inactive
COP(=S)(OC)Oc1nc(Cl)c(Cl)cc1Cl,,inactive
CS/C(C)=N/OC(=O)N(C)SN(C)C(=O)O/N=C(\C)SC,,inactive
COc1ccc(C(c2ccc(OC)cc2)C(Cl)(Cl)Cl)cc1,,inactive
Cc1ccc(-c2c(Cl)nc(C#N)n2S(=O)(=O)N(C)C)cc1,34.9 µM (active),
CC(Oc1ccc(Cl)cc1Cl)C(=O)O (stereo not given),,inactive
O=C(O)c1nc(Cl)ccc1Cl,,inactive
CO/C=C(/C(=O)OC)c1ccccc1Oc1cc(Oc2ccccc2C#N)ncn1,,inactive
CNC(=S)S,,inactive
COc1cnc(OC)n2nc(NS(=O)(=O)c3c(OCC(F)F)cccc3C(F)(F)F)nc12,,inactive
CCOc1cc(Oc2ccc(C(F)(F)F)cc2Cl)ccc1[N+](=O)[O-],,inactive
N#CC(CCc1ccc(Cl)cc1)(Cn1cncn1)c1ccccc1 (stereo not given),,inactive
N#Cc1nn(-c2c(Cl)cc(C(F)(F)F)cc2Cl)c(N)c1S(=O)C(F)(F)F (stereo not given),,inactive
C=CC1(C)OC(=O)N(c2cc(Cl)cc(Cl)c2)C1=O (stereo not given),,inactive
COC(=O)C(C)Oc1ccc(Oc2ccc(Cl)cc2Cl)cc1 (stereo not given),,inactive
Cc1c(F)c(F)c(COC(=O)C2C(/C=C(\Cl)C(F)(F)F)C2(C)C)c(F)c1F (stereo not given),,inactive
CCON=C(CC)C1=C(O)CC(c2c(C)cc(C)cc2C)CC1=O (stereo not given),,inactive
C#CCOS(=O)OC1CCCCC1Oc1ccc(C(C)(C)C)cc1 (stereo not given),26.1 µM (active),
N#Cc1cc(Br)c(O)c(Br)c1,16.9 µM (active),
